In PubChem BioAssay (NCI):
The panel holds about 79,000 compounds, 15% with a hit somewhere; the sample as a whole holds those more often. Values without a mark were called inactive. Calls of active or inactive are those of the source. No stated cut-off is given here; in the data, active means growth inhibition above about 70%; inactive means the rest.

Legend:
[1] = NCI Yeast Anticancer Drug Screen. Data for the rad50 strain (AID 155);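 further: 0% = growth of vehicle-only cultures of the same strain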; settings: S. cerevisiae rad50 strain growth inhibition, active compounds read high
How it was run: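 Readout: growth inhibition relative to vehicle-treated cultures. Compound exposure was carried out in a genetically defined yeast strain deficient in DNA damage repair.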

[2] = NCI Yeast Anticancer Drug Screen. Data for the mec2-1 strain (AID 157); settings: S. cerevisiae mec2-1 strain, active compounds read high
How it was run: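 Readout is yeast growth inhibition, normalised to vehicle-treated controls, in the mec2-1 strain exposed to compound.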

[3] = NCI Yeast Anticancer Drug Screen. Data for the sgs1 mgt1 strain (AID 161);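 further: 0% = growth of cultures given vehicle only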; settings: S. cerevisiae sgs1 mgt1 strain, active compounds read high
How it was run: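 Yeast cells carrying a defined DNA-repair defect were exposed to test compounds. Growth inhibition was measured relative to vehicle-treated controls.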

[4] = NCI Yeast Anticancer Drug Screen. Data for the cln2 rad14 strain (AID 165);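 further: 0% = growth equal to vehicle treated cultures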; settings: S. cerevisiae cln2 rad14 strain, active compounds read high
How it was run: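 Relative to vehicle controls, growth inhibition of compound-treated cln2 rad14 yeast was recorded.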

[5] = NCI Yeast Anticancer Drug Screen. Data for the bub3 strain (AID 167); settings: S. cerevisiae bub3 mutant strain, active compounds read high
How it was run: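 Readout: yeast growth inhibition, expressed relative to vehicle-only wells. The test organism is a mutant strain from a panel with lesions in DNA repair or checkpoint genes.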

[6] = NCI Yeast Anticancer Drug Screen. Data for the mlh1 rad18 strain (AID 175); settings: S. cerevisiae mlh1 rad18 strain growth inhibition, active compounds read high
How it was run: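 Test agents were incubated with a yeast strain of defined genotype (DNA damage repair defect). Inhibition of growth was derived by comparison with vehicle-exposed cultures.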

[7] = at 5.0 µM (retest, dose inferred, filed as 0.5)
[8] = at 50.0 µM (retest, dose inferred, filed as 5.0)

SMILES	growth inhibition [1, 7]	growth inhibition [1, 8]	growth inhibition ([1]; at 50.0 µM)	growth inhibition [2, 7]	growth inhibition [2, 8]	growth inhibition ([2]; at 50.0 µM)	growth inhibition [3, 7]	growth inhibition [3, 8]	growth inhibition ([3]; at 50.0 µM)	growth inhibition [4, 7]	growth inhibition [4, 8]	growth inhibition ([4]; at 50.0 µM)	growth inhibition [5, 7]	growth inhibition [5, 8]	growth inhibition ([5]; at 50.0 µM)	growth inhibition [6, 7]	growth inhibition [6, 8]	growth inhibition ([6]; at 50.0 µM)
CN(C)c1ccc(C2(Cl)c3ccccc3N(Cc3ccccc3)c3ccccc32)cc1	99% (active)	94% (active)	96.5% (active)	99% (active)	95% (active)	97.2% (active)	99% (active)	95% (active)	96% (active)	99% (active)	93% (active)	93.2% (active)	99% (active)	94% (active)	96.4% (active)	99% (active)	94% (active)	96.3% (active)
CCN(CC)CC(O)CNc1ccc(NCC(O)CCl)c2c1C(=O)c1ccccc1C2=O (stereo not drawn)	98% (active)	98% (active)	36%	98% (active)	98% (active)	-19.1%	98% (active)	98% (active)	7.1%	97% (active)	97% (active)	10.8%	97% (active)	97% (active)	12.4%	99% (active)	99% (active)	19.1%
COc1ccnc2c1C(=O)c1nc3ccccc3c3ccnc-2c13	14%	89% (active)	81.2% (active)	-9%	83% (active)	79.8% (active)	9%	83% (active)	81.5% (active)	2%	88% (active)	80.8% (active)	-15%	86% (active)	81% (active)	23%	92% (active)	-21.9%
CN(C)c1ccc(N=Nc2ccc3c4c(cccc24)-c2ccccc2-3)cc1	26%	94% (active)	96.5% (active)	-4%	96% (active)	97.5% (active)	3%	96% (active)	97.4% (active)	-1%	97% (active)	95.8% (active)	0%	95% (active)	97% (active)	-1%	95% (active)	97% (active)
Cc1ccc2c(n1)C(=O)C=CC2=O	25%	94% (active)	80.1% (active)	5%	94% (active)	89.5% (active)	22%	90% (active)	80.8% (active)	22%	77% (active)	22.9%	20%	97% (active)	80.8% (active)	17%	93% (active)	36.2%
O=C(c1cccs1)N(C(=S)N1CCN(c2ccccn2)CC1)c1ccccc1	10%	16%	15.4%	-8%	8%	7.85%	3%	1%	36.6%	6%	10%	20.8%	-2%	3%	16.1%	-3%	14%	63.8%
